The results in this text go back to PubChem BioAssay (NCI).

Common to all, as to assay: NCI-60 one-dose screen, 48 h (100 = growth as untreated, 0 = no growth, -100 = all killed)
Details in all cases: 10 µM unless noted

In assay [1] the test system is T-47D breast.
Assay [2] deals with BT-549 breast.
Assay [3] has as its system MDA-MB-435 melanoma.
Assay [4] relates to SW-620 colon.
For assay [5], the system named is MCF7 breast.
Assay [6] relates to HCT-116 colon.
Assay [7] relates to HCC-2998 colon.
Assay [8] deals with KM12 colon.

Values joined by “and” are separate entries in the source; they are usually repeats but may differ in a detail not shown here. Equal entries are not always repeated. About 83,000 compounds went through this panel and 20% of them were active in at least one assay; those are over-represented in the sample as a whole.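 How to read the values: 0–100, growth inhibition (40 = 60% inhibited); 0, no net growth; -100 to 0, cell death (-40 = 40% of starting cells died; -100 = all dead).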 Active and inactive are the calls of the source. How the source made its calls: active means growth percent below 10; inactive means the rest.

`Nc1n[nH]c2cccc(C#Cc3cccc(NC(=O)c4ccc(N5CCOCC5)c(C(F)(F)F)c4)c3)c12`: the growth is -0.951% (active) in assay [1]; 14.2% (inactive) in assay [2]; 19.2% (inactive) in assay [3]; 21.5% (inactive) in assay [4]; 25.6% (inactive) in assay [5]; 2.84% (active) in assay [6]. Also, the growth is 6.77% (active) in assay [7] and 21.4% (inactive) in assay [8].
On to `Nc1nc(Nc2ccc(F)cc2)nn1C(=O)c1cc(Cl)ccc1Cl`, for which the growth was 84.9% (inactive) in assay [1]; 80% (inactive) in assay [2]; 88.8% (inactive) in assay [3]; 71.4% (inactive) in assay [4]; 48.8% (inactive) in assay [5]; 58.6% (inactive) in assay [6]. For the same compound, the growth in assay [7] is 86.3% (inactive); in assay [8], 51.4% (inactive).
Take `Cc1ccc(-c2nc(C#N)c(S(=O)(=O)N(C)C)o2)cc1`: the growth in assay [1] was 75.3% (inactive); in assay [2], 77.4% (inactive); in assay [3], 97.7% (inactive); in assay [4], 81% (inactive); in assay [5] it was 46.1% (inactive); in assay [6], 63.2% (inactive). Further, the growth in assay [7] was 93.1% (inactive); in assay [8], 95.4% (inactive).
Turning to `Cc1ccc(-c2nc3nc(-c4ccc(Cl)cc4)nc(N4CCCNCC4)c3o2)cc1`, the growth in assay [1] was -36.5% (active); in assay [2] it was 99.4% (inactive); in assay [3], -81.1% (active); in assay [4], -81.9% (active); in assay [5], -79.4% (active); in assay [6], -75.6% (active). The results for the growth in assay [7] and in assay [8] were -78.8% (active) and -88.7% (active), respectively.
With `CN(C)CC1(C)Cc2ccsc2C1O` (configuration not stated), the growth in assay [1] was 113% (inactive) and 100% (inactive); in assay [2], 113% (inactive) and 102% (inactive); in assay [3] it was 111% (inactive) and 107% (inactive); in assay [4], 105% (inactive) and 112% (inactive); in assay [5], 110% (inactive) and 105% (inactive); in assay [6] it was 115% (inactive) and 104% (inactive). Also, the growth is 107% (inactive) and 103% (inactive) in assay [7]; 116% (inactive) and 106% (inactive) in assay [8].
As for `CN1C(=O)N(C)C2(c3ccccc3)N(CC(=O)Nc3ccccc3O)C(=O)NC12c1ccccc1` (configuration not stated), the growth in assay [1] is 98.5% (inactive); in assay [2] it was 104% (inactive); in assay [3], 106% (inactive); in assay [4], 97.4% (inactive); in assay [5], 101% (inactive); in assay [6], 98.3% (inactive). For the same compound, the values for the growth in assay [7] and in assay [8] were 118% (inactive) and 105% (inactive), respectively.
As for `O=C1/C(=C/c2ccccc2)CN(C(=O)C(Cl)Cl)C/C1=C\c1ccccc1`, the growth was 17.2% (inactive) in assay [1]; -5.59% (active) in assay [2]; -50.2% (active) in assay [3]; -49% (active) in assay [4]; -39% (active) in assay [5]; -70.7% (active) in assay [6]. Further, the growth in assay [7] is -59.6% (active); in assay [8], -61.8% (active).
Regarding `COc1ccc(C/C(C)=C(\c2ccc(O)cc2)c2ccc(OCCCN(C)C)cc2)cc1`, the growth in assay [1] was 72.6% (inactive); in assay [2], 108% (inactive); in assay [3] it was 101% (inactive); in assay [4], 95.2% (inactive); in assay [5] it was 41.1% (inactive); in assay [6], 80.8% (inactive). Further, the growth is 104% (inactive) in assay [7] and 93% (inactive) in assay [8].
On to `C=C(C)[C@@H]1CC[C@]2(C(=O)O)CC[C@]3(C)[C@H](CC[C@@H]4[C@@]5(C)CCC(N)C(C)(C)[C@@H]5CC[C@]43C)[C@@H]12` (some centres not stated), for which the growth in assay [1] is -4.16% (active); in assay [2], 101% (inactive); in assay [3] it was -51% (active); in assay [4], 16.3% (inactive); in assay [5], 2.48% (active); in assay [6], 2.64% (active). The growth in assay [7] is 23.8% (inactive); in assay [8] it was 24.2% (inactive).
In the case of `Cc1ccc(S(=O)(=O)Nc2cc(Sc3ccccc3)c(O)c3ccccc23)cc1`, the growth in assay [1] is -1.22% (active); in assay [2], 97.1% (inactive); in assay [3] it was -95.4% (active); in assay [4], 108% (inactive); in assay [5], 64.1% (inactive); in assay [6] it was 58.9% (inactive). Also, the growth in assay [7] is 106% (inactive); in assay [8], 86.4% (inactive).
`CCOc1ccc(N2C(N)=NC(N)=NC2(C)C)cc1`: the growth in assay [1] was 38% (inactive) and 86% (inactive); in assay [2], 59.6% (inactive) and 83.4% (inactive); in assay [3], -42.8% (active) and 82.7% (inactive); in assay [4], 16.2% (inactive) and 75.8% (inactive); in assay [5], 6.3% (active) and 88.3% (inactive); in assay [6], 21.4% (inactive) and 63.1% (inactive). The growth is 40.2% (inactive) and 112% (inactive) in assay [7]; 25.1% (inactive) and 95.6% (inactive) in assay [8].
`CC1=CC=C(NC(=O)/C=C/c2ccccc2)CC1Nc1nccc(-c2cccnc2)n1` (configuration not stated): the growth in assay [1] is 48.1% (inactive); in assay [2], 74.5% (inactive); in assay [3], -48.5% (active); in assay [4], 27% (inactive); in assay [5], 18% (inactive); in assay [6] it was 14.5% (inactive). Moreover, the results for the growth in assay [7] and in assay [8] were 70.5% (inactive) and 26.4% (inactive), respectively.
For `COc1cc(F)c(/C=C/c2cc(/C=C/c3cc(OC)c(OC)cc3F)n(-c3cc(F)cc(F)c3)n2)cc1OC`, the growth was 64% (inactive) in assay [1]; 75.5% (inactive) in assay [2]; -4.07% (active) in assay [3]; 0.82% (active) in assay [4]; 8.88% (active) in assay [5]; 100% (inactive) in assay [6]. In addition, the growth was 85.5% (inactive) in assay [7] and 27.9% (inactive) in assay [8].
For the compound `C=C[C@]1(C)C=C2CC[C@@H]3C(C)(C)C(=O)CC[C@@]3(C)[C@@H]2CC1`, the growth in assay [1] was 105% (inactive); in assay [2] it was 126% (inactive); in assay [3] it was 101% (inactive); in assay [4] it was 105% (inactive); in assay [5] it was 101% (inactive); in assay [6], 103% (inactive). The growth in assay [7] is 107% (inactive); in assay [8], 98.6% (inactive).
